The panel holds about 83,000 compounds, 20% with a hit somewhere; the sample as a whole holds those more often.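 96-well plates, one dose, 48 hours. Percent growth reported; active if below 10.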 Values without a mark were called inactive. Activity calls are given as the source filed them.

Data on 8 compounds can be found in PubChem BioAssay (NCI).

What all share (test): NCI-60 one-dose screen, 48 h (100 = growth as untreated, 0 = no growth, -100 = all killed)
Settings in all cases: 10 µM unless noted

Test [1] relates to NCI-H23 lung.
Test [2] has as its system NCI-H226 lung.
In test [3] the test system is NCI-H322M lung.
Test [4] has as its system HOP-62 NSCLC.
The subject of test [5] is NCI-H460 lung.
The test system of test [6] is HOP-92 NSCLC.
The subject of test [7] is NCI-H522 lung.
Test [8] has as its system A549/ATCC NSCLC.
Test [9] deals with 786-0 renal.
The test system of test [10] is COLO 205 colon.
Test [11] has as its system DU-145 prostate.
Test [12] has as its system K-562 leukemia.
For test [13], the system named is MALME-3M melanoma.
For test [14], the system named is MDA-MB-231 breast.
Test [15] relates to RXF 393 renal.
Test [16] relates to SF-268 CNS.
The test system of test [17] is SF-295 CNS.
In test [18] the test system is SF-539 CNS.
Test [19] has as its system UACC-257 melanoma.
Test [20] relates to M14 melanoma.

Take `NC1=C(/C(N)=N/O)C(c2ccccc2)c2ccc3ccccc3c2O1` (stereo not drawn): the growth was 28.7% in test [1]; 1.84% (active) in [2]; 40% in test [3]; 26.2% in [4]; 1.37% (active) in [5]; 29.8% in test [6]. Moreover, the growth in [7] is 5.81% (active); in [8] it was 21.2%; in [9], 29%; in [10] it was -5.32% (active); in test [11], 9% (active); in test [12] it was 13.2%. The growth in test [13] is 46.4%; in test [14], 8.69% (active); in [15], -14.1% (active); in test [16], 33%; in test [17] it was -0.153% (active); in test [18] it was -32.4% (active). Moreover, the values for the growth in test [19] and in test [20] were 46.7% and 11.7%, respectively.

Regarding `CC(C)C1=CC2=C(C=O)C[C@@H]3[C@](C)(CCC[C@@]3(C)C(=O)OCC#CCN3CCCC3)[C@H]2CC1`, the growth in [1] is 62.2%; in test [2], 75.7%; in test [3], 96.2%; in test [4], 84.9%; in test [5] it was 76.8%; in test [6] it was 45.9%. Further, the growth in test [7] is 59.9%; in test [8], 67.4%; in test [9], 75.2%; in [10] it was 86.5%; in test [11], 96.3%; in test [12], 30.8%. In addition, the growth in [13] was 81.8%; in [14], 89.3%; in test [15] it was 72.6%; in test [16], 86.9%; in test [17], 79.7%; in test [18] it was 63.9%. Moreover, the growth was 86.6% in test [19] and 75.9% in [20].

On to `OB(O)c1cccc(-c2nc3ccc4[nH]ncc4c3c3c2CCCC3)c1F`, for which the growth in [1] is 59%; in test [2] it was 37.9%; in test [3], 48.1%; in test [4] it was 29.3%; in test [5], 22.2%; in test [6], 27.1%. Besides, the growth in test [7] was 26.9%; in test [8], 47.9%; in [9] it was 34.8%; in test [10], 38.7%; in [11], 49.5%; in test [12], 66.2%. In addition, the growth was 120% in test [13]; 40.9% in [14]; -20.1% (active) in test [15]; 53% in test [16]; 69.3% in test [17]; 8.65% (active) in test [18]. For the same compound, the growth was 115% in [19] and 79.7% in [20].

As to `N#Cc1c(-c2ccccc2)cc(-c2ccccc2)n(CC(=O)NO)c1=O`, the growth in test [1] is 53.1%; in test [2] it was 38.9%; in test [3], 81.2%; in [4], 71.2%; in test [5], 83%; in test [6], 32%. The growth is -70.9% (active) in test [7]; 54.4% in test [8]; 63.7% in test [9]; 58.6% in [10]; 61% in [11]; 6.26% (active) in test [12]. Further, the growth is 66% in [13]; 42.8% in [14]; 27.9% in test [15]; 52.5% in [16]; 63.5% in [17]; 63.9% in test [18]. Moreover, the growth was 67.5% in test [19] and 64.8% in [20].

Turning to `N[C@H]1CN(C(=O)c2cc3cc(Br)c(F)c(F)c3[nH]2)C[C@@H]1O`, the growth in test [1] was 96.3%; in test [2] it was 83.7%; in test [3] it was 89.5%; in test [4], 99.9%; in test [5], 107%; in test [6] it was 79.2%. The growth in test [7] was 95.1%; in [8] it was 101%; in [9], 86.2%; in test [10] it was 118%; in test [11] it was 112%; in [12] it was 104%. The growth was 101% in test [13]; 92% in test [14]; 103% in [15]; 88.5% in [16]; 104% in [17]; 96% in test [18]. Moreover, the figures for the growth in test [19] and in test [20] were -76.6% (active) and 97.2%, respectively.

As for `C=CCn1c2ccccc2c2c3c(c4c5ccccc5n(CC=C)c4c21)C(=O)N(O)C3=O`, the growth was 24.2% in [1]; -97.9% (active) in test [2]; 52.8% in [3]; -1.11% (active) in test [4]; 8.86% (active) in test [5]; 77.2% in test [6]. The growth in test [7] is -62.5% (active); in [8], 37.7%; in test [9], 15.1%; in test [10] it was 56.5%; in test [11], 24.9%; in test [12], 27.3%. In addition, the growth was 96.1% in test [13]; 39.4% in test [14]; 42.2% in [15]; 33.7% in [16]; 16.2% in test [17]; 2.86% (active) in test [18]. In test [20], the growth was 17.2%.

As to `O=C1c2c(c3c4ccccc4n(CCCCCCBr)c3c3[nH]c4ccccc4c23)C(=O)N1O`, the growth in test [1] is -0.173% (active); in test [2] it was 70.5%; in test [3] it was 14.8%; in test [4], 8.33% (active); in test [5], 5.88% (active); in test [6], -13.6% (active). The growth in [7] is -7.94% (active); in test [8], 6.36% (active); in test [9], 17.3%; in [10], 62.4%; in test [11] it was 22.6%; in test [12] it was 8.97% (active). Further, the growth was -20% (active) in test [13]; -13.8% (active) in test [14]; 29.1% in test [15]; 24.7% in test [16]; 4.87% (active) in test [17]; -6% (active) in test [18]. Further, the growth in test [20] is 15.5%.

As for `CN(C)CCOC(=O)Nc1ccccc1Cl`, the growth in [1] is 98.3%; in [2], 106%; in test [3], 104%; in [4] it was 101%; in [5], 105%; in [6], 89.2%. For the same compound, the growth was 106% in test [7]; 112% in test [8]; 100% in test [9]; 113% in test [10]; 123% in [11]; 111% in test [12]. Moreover, the growth is 94.8% in test [13]; 107% in test [14]; 120% in test [15]; 112% in [16]; 114% in [17]; 110% in [18]. The values for the growth in test [19] and in test [20] were 121% and 100%, respectively.
